# tim10-1 inh = inhibits growth of tim10-1 mutant yeast; S. cerevisiae tim10-1 ts strain growth, BacTiter-Glo, 24 h; inhibition, % at 20 µM; 330,000 tested, 2.2% active; AID 463190;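 active = inhibition of at least 40%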;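 also: mutant grown at 25 °C; 0% = DMSO wells with yeast and 100% = wells holding no yeast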
# V-ATPase pHluor = yeast V-ATPase proton transport regulation by pHLuorin; S. cerevisiae, pHLuorin cytosolic pH fluorescence; response, % at 10 µM; 350,000 tested, 0.37% active; in the data active = response mostly above about 7.3%, no sharp cut-off; inactive = mostly below about 5.4%; also: actives read high
# tim23-1 inh = growth inhibitors of tim23-1 mutant yeast; S. cerevisiae tim23-1 growth, BacTiter-Glo luminescence, 24 h; inhibition, % at 20 µM; 330,000 tested, 1.3% active;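 active = growth inhibition of the mutant yeast at or above 50%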;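 also: temperature-sensitive mutant grown at 25 °C; plate controls were DMSO-treated mutant yeast for no effect and medium wells lacking yeast for full effect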
# NALP1 inh = inhibitors of NALP1 inflammasome in yeast; inhibition, % at 10 µM; 280,000 tested, 0.61% active; S. cerevisiae NALP1/ASC/caspase-1 growth, X-gal OD620, 72 h; in the data active = inhibition mostly above about 24%, no sharp cut-off; inactive = mostly below about 32%
# TIM10 inh = growth inhibitors of TIM10 yeast strain | S. cerevisiae TIM10 strain growth, BacTiter-Glo luminescence, 24 h | inhibition, % at 10 µM | 330,000 tested, 1.4% active;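 active = inhibition of 40% or more at the single tested concentration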;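 also: wild-type TIM10 isogenic control strain grown at permissive 25 °C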
# NALP3 yeast inh = NALP3 inhibition in yeast; 330,000 tested, 0.39% active; Yeast reconstituted NLRP3/ASC/caspase-1, beta-gal luminescence, 24 h; inhibition, % at 10 µM;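 active = inhibition of 50% or more; inactive = inhibition below 50%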;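 also: plate controls were induced DMSO wells for no effect and uninduced yeast grown without galactose for full effect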
# tim10-1 confirm = tim10-1 yeast growth inhibition, confirmed | shares compounds with tim10-1 inh | S. cerevisiae tim10-1 ts strain growth, BacTiter-Glo, 24 h | inhibition, % at 20 µM | 7,400 tested, 56% active;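 active = inhibition of yeast growth at or above a set limit in either of two repeat tests at 20 µM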;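 also: tim10-1 mutant grown at permissive 25 °C to find synthetic lethal compounds; 0% = DMSO yeast wells and 100% = medium wells without yeast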
# tim10 confirm = TIM10 yeast growth inhibition, confirmed; inhibition, % at 10 µM; shares compounds with TIM10 inh; AID 463215; 4,600 tested, 63% active; S. cerevisiae tim10 strain growth, BacTiter-Glo luminescence, 24 h;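 active = inhibition of yeast growth at or above a set limit in either of two replicates at 10 µM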;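 also: this counterscreen used the strain with wild-type TIM10; 0% = yeast with DMSO and 100% = medium wells lacking yeast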
# tim23-1 conf = tim23-1 yeast growth inhibition, confirmed. S. cerevisiae tim23-1 growth, BacTiter-Glo luminescence, 24 h. 4,400 tested, 83% active. inhibition, % at 20 µM. shares compounds with tim23-1 inh. AID 463218;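 active = inhibition above about 39% in either of two replicate wells at 20 µM, limit read from the data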;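 also: temperature-sensitive tim23-1 mutant grown at 25 °C; 0% = DMSO wells with yeast and 100% = medium wells without yeast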
# Active calls of the source: *; . = no result given. This is a sample that favours compounds with a hit; in the whole collection about 4.2% have one here.
SMILES,tim10-1 inh,V-ATPase pHluor,tim23-1 inh,NALP1 inh,TIM10 inh,NALP3 yeast inh,tim10-1 confirm,tim10 confirm,tim23-1 conf
CC(=O)Nc1ccc(NC(=O)c2ccc(Cn3cc(Cl)cn3)cc2)cc1,9.8,6.7,9.7,1.8,10.1,4.4,.,.,.
NS(=O)(=O)c1ccc(N/N=C/c2ccc(O)c(O)c2O)c([N+](=O)[O-])c1,.,-0.9,.,15.1,.,.,.,.,.
CC(=O)Nc1ccc(-c2cn3ccsc3n2)cc1,-14.4,2.2,6.7,-3.4,4.0,11.1,.,.,.
N#C/C(=C\c1cccnc1)C(=O)NC1CCCCC1,57.7*,9.6,70.2*,.,65.2*,3.5,40.8*,-17.9,70.1*
Cc1nnc(Sc2nc3ccccc3o2)c2ccccc12,38.9,-1.0,31.4,19.0,29.8,40.0,.,.,.
CC1CCN(S(=O)(=O)c2ccc(NC(=O)c3cccs3)cc2)CC1,41.7*,2.8,54.1*,-12.4,41.6*,18.7,50.3*,53.4*,58.5*
CCCCc1nnc(SCc2ccc(OCC)cc2)n1N,15.1,5.8,17.6,2.3,6.7,-7.9,.,.,.
COc1cccc2cc(NC(=O)C3CCCCC3)c(=O)oc12,6.3,-2.4,10.8,10.9,1.5,9.1,.,.,.
COc1ccc(-c2cc3ccccc3oc2=O)cc1NC(=O)c1ccc(Br)o1,-19.5,0.5,-25.3,47.8,-2.5,-6.9,.,.,.
COc1cccc2nc3cc(C)c(C)cc3nc12,63.5*,-3.1,50.1*,12.2,43.4*,20.8,53.4*,32.9*,53.7*
Cc1cc(-c2ccco2)n(CC(=O)NCCN(C)C)n1,-2.9,-1.7,-7.0,-8.9,-4.7,10.2,.,.,.
CCCCc1ccc(/C=C(\C#N)C(N)=S)s1,55.6*,-7.4,70.9*,-0.5,53.0*,33.8,55.3*,60.5*,57.5*
COc1ccc([N+](=O)[O-])c(S(=O)(=O)c2ccccc2)n1,49.6*,8.8,76.8*,6.3,-16.4,33.7,46.5*,.,47.0*
COCCNS(=O)(=O)c1ccccc1,-11.0,-0.8,7.3,-4.3,-7.4,-13.5,.,.,.
O=[N+]([O-])c1c(C(Cl)Cl)nn(-c2ccccc2)c1N1CCCC1,61.3*,3.6,60.6*,-29.2,19.8,7.0,60.8*,.,57.5*
Cc1ccc(C(=O)Nc2ccc(S(=O)(=O)N3CCN(C)CC3)cc2)cc1,9.6,12.7,11.7,15.8,3.9,-3.2,.,.,.
OCC(O)/C=N/Nc1nc(Nc2ccccc2)nc(Nc2ccccc2)n1 (centres undefined),49.8*,-0.7,53.9*,18.6,45.5*,28.7,27.6,45.4*,48.0*
Cc1ccc(NC(=O)c2cnn(-c3ccccc3)c2C)cc1,-11.2,7.4,10.5,3.8,-12.7,27.7,.,.,.
COc1ccc(OCc2nnnn2-c2ccccc2)cc1,11.8,-1.8,17.5,33.0,4.3,-3.3,.,.,.
Cc1ccc(Cl)cc1NC(=O)CC(O)(C(F)(F)F)C(F)(F)F,55.0*,-2.8,53.2*,14.1,39.3,23.7,56.9*,.,55.8*
O=C(O/N=C1/CCSc2ccccc21)c1ccc(F)cc1,23.3,-4.8,24.8,2.1,25.5,-38.1,.,.,.
COc1cccc(/C=C2\SC(=S)N(CCCC(=O)N3CCCCC3CCO)C2=O)c1 (centres undefined),49.6*,-2.0,52.5*,-3.4,18.9,10.1,20.1,.,54.9*
O=c1c2c([N+](=O)[O-])cc([N+](=O)[O-])cc2sn1-c1ccc(Br)cc1,85.0*,-1.7,54.4*,25.8,19.3,13.7,93.4*,.,70.2*
O=C1NC(Cc2ccccc2)c2nc3ccc(F)cc3c(=O)n2-c2cc3ccccc3cc21 (centres undefined),.,3.4,.,.,.,.,.,.,.
O=C(c1ccc(C(F)(F)F)cc1)C1CCCN(C(=O)Cn2cncn2)C1 (centres undefined),-4.0,1.9,-3.1,-2.8,2.9,5.3,.,.,.
SMILES,tim10-1 inh,V-ATPase pHluor,tim23-1 inh,NALP1 inh,TIM10 inh,NALP3 yeast inh,tim10-1 confirm,tim10 confirm,tim23-1 conf
COc1ccc(C(=O)ON=C2CCN(c3ccc([N+](=O)[O-])cc3)CC2)cc1,57.8*,-0.3,53.5*,14.6,64.4*,22.5,48.4*,65.1*,71.4*
C=CCNC(=O)C1CC(=O)N(c2ccc(OCC(=O)Nc3ccc(Cl)c(C(F)(F)F)c3)cc2)C1 (centres undefined),4.3,-1.0,-14.5,10.7,-21.2,9.8,.,.,.
CC(=NNC(=O)c1ccncc1)c1ccccc1Cl,.,-1.0,.,.,.,.,.,.,.
CCOC(=O)/C(=C/c1ccc(OC(=O)c2ccccc2)cc1)C(C)=O,46.6*,2.5,88.8*,75.0,76.8*,34.4,64.3*,-19.7,52.6*
O=c1oc(-c2ccco2)nc2c1cnn2-c1ccccc1,48.5*,-0.5,63.9*,15.8,27.5,19.0,34.8*,.,66.7*
Nc1ccc2nn(-c3cc([N+](=O)[O-])ccc3O)nc2c1,51.3*,1.0,58.3*,18.0,28.3,1.7,37.8*,.,52.8*
COc1ccccc1-c1ccc(NC2CCCCC2)nn1,42.8*,4.3,51.9*,10.4,28.5,16.8,38.5*,.,41.5*
COc1ccc(-n2nc(C#N)c(Cl)cc2=O)cc1,46.9*,-0.2,60.8*,4.2,31.3,-41.3,30.3,.,48.0*
CC(C)(C)c1cc(-c2nc(N)nc(N)n2)cc(C(C)(C)C)c1,51.3*,-2.7,63.9*,17.0,41.8*,11.6,48.7*,-10.8,61.3*
COc1ccc(NC(=S)N(CCN2CCOCC2)Cc2cc3cc4c(cc3[nH]c2=O)OCO4)cc1,4.6,.,15.2,2.1,12.1,-3.4,.,.,.
Cc1cccc(NC(=O)/C(C#N)=C\c2cccnc2)c1,67.4*,1.3,79.0*,46.6,65.8*,21.5,55.6*,58.9*,77.6*
COc1cc2c(cc1OC)C(c1ccc(-c3ccc(Cl)c(Cl)c3)o1)=NCC2,55.9*,4.5,56.6*,6.5,36.6,27.8,44.0*,.,53.8*
Cc1ccccc1C(=O)c1c[nH]c(C(=O)NCCCn2ccnc2)c1,-38.5,4.2,-13.6,12.4,-35.8,9.7,.,.,.
COc1ccc(C2CC2/C(C)=N/OC(=O)c2ccc(F)cc2)cc1 (centres undefined),49.3*,0.1,77.3*,-2.2,84.4*,25.4,23.1,91.9*,61.1*

# Source: PubChem BioAssay (several laboratories)
